Assay results as given in PubChem BioAssay (EPA / NIEHS).
Records with an inconclusive call do not appear. Active and inactive are the calls of the source. The calls were made as follows, unless noted: active = hit-call score of the fitted dose curve at least 0.9, where 1 is the maximum; inconclusive = response in the unintended direction; inactive = score below 0.9.

Assays:
[1] = molecular target: Nuclear receptor subfamily 1 group I member 2 (Homo sapiens) (UniProt O75469); experiment: NVS_NR_hPXR: NovaScreen (NVS) Nuclear Receptor Binding Assay for human Pregnane X Receptor (PXR) (AID 2283365);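 also: a drop in FRET signal versus DMSO baseline means the compound binds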
In short: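 Read-out: TR-FRET, human PXR, 2 h post-dosing, cell-free. Loss of signal vs DMSO taken as binding activity; 25 uM primary, concentration series secondary.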

[2] = test system: rat Norepinephrine Transporter (NET), gene 83511; experiment: NVS_TR_rNET: NovaScreen (NVS) Transporter Assay for rat Norepinephrine Transporter (NET) (AID 2283373)
In short: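 Competitive radioligand displacement at the rat NET using forebrain membrane preparations, 1 h incubation, filter-based scintillation readout. Primary testing in duplicate at a single 25 uM concentration; confirmed actives retested across concentrations.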

[3] = molecular target: human Dopamine Transporter (DAT), SLC6A3 (gene 6531) (UniProt Q01959); experiment: NVS_TR_hDAT: NovaScreen (NVS) Transporter Assay for human Dopamine Transporter (DAT) (AID 2283374);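 also: activity means loss of bound radioligand signal relative to DMSO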
In short: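 Duplicate single-point screening at 25 uM preceded concentration-series follow-up of actives. Binding was measured by competitive displacement of a radioligand from DAT protein, filter-counted by scintillation 1 h after dosing. Decrease relative to DMSO taken as activity.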

[4] = molecular target: Norway rat Vesicular Monoamine Transporter (VMAT2), neurotransmitter transporter, Slc18a2 (gene 25549) (UniProt Q01827); experiment: NVS_TR_rVMAT2: NovaScreen (NVS) Transporter Assay for Norway rat Vesicular Monoamine Transporter (VMAT2), neurotransmitter transporter (AID 2283376);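 also: actives lower the bound radioligand signal below the DMSO level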
In short: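 Using rat forebrain membranes, specific radioligand binding to VMAT2 was measured by filtration and scintillation counting after 1 hour. Chemicals screened at 25 uM in duplicate, actives retested in concentration series, DMSO baseline.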

[5] = molecular target: human Norepinephrine Transporter (NET), SLC6A2 (gene 6530) (UniProt P23975); experiment: NVS_TR_hNET: NovaScreen (NVS) Transporter Assay for human Norepinephrine Transporter (NET) (AID 2283377);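 also: cell-free membrane protein extracted from CHO cells expressing human NET; displacement of radioligand from human NET seen as loss of scintillation signal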
In short: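 Single-concentration duplicate screen at 25 uM, then concentration-response for actives; displacement of specific radioligand from human NET in CHO membrane extracts, filter-based scintillation detection at 1 h relative to DMSO.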

[6] = molecular target: Estrogen receptor (Homo sapiens) (UniProt P03372); experiment: OT_ERa_GFPERaERE_0480: Odyssey Thera (OT) 8-hour HeLa Transcription Induction Assay for Estrogen Receptor (AID 2283381; active = hit-call score of the fitted dose curve at least 0.9, where 1 is the maximum; inactive = score below 0.9)
In short: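 Human cervical HeLa cells were treated for 8 hours, after which ERE-driven GFP induction was measured by fluorescence microscopy; increases over DMSO baseline defined activity.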

[7] = molecular target: Estrogen receptor (Homo sapiens) (UniProt P03372); experiment: OT_ERa_GFPERaERE_0120: Odyssey Thera (OT) 2-hour HeLa Transcription Induction Assay for Estrogen Receptor (AID 2283382)
In short: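 Cells (human cervical HeLa) receive compound, incubate 2 hours, then are imaged for fluorescent reporter induction. Images are quantified by high content analysis, and activity is fitted as gain of signal against DMSO.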

[8] = molecular target: guinea pig Sigma Receptor, Non-selective Binding, SIGMAR1 (gene 100135589) (UniProt Q60492); experiment: NVS_OR_gSIGMA_NonSelective: NovaScreen (NVS) Nuclear Receptor Binding Assay for guinea pig Sigma Receptor, Non-selective Binding (AID 2283367)
In short: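 Guinea pig brain membrane sigma sites were labelled with a radioligand, and bound radioactivity was counted after filtration 1 h post-dose. Compounds were screened at 25 uM in duplicate, then retested as concentration series when active.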

[9] = molecular target: Glucocorticoid receptor (Homo sapiens) (UniProt P04150); experiment: NVS_NR_hGR: NovaScreen (NVS) Nuclear Receptor Binding Assay for human Glucocorticoid Receptor (GR) (AID 2283363);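 as to AC50: activity is loss of specific radioligand binding signal relative to DMSO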
In short: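 Compounds first tested in duplicate at 25 uM, actives followed up in concentration series. Binding to extracted GR protein measured as competitive radioligand displacement, filter scintillation read 16 h post-dosing, normalised to DMSO.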

[10] = molecular target: Peroxisome proliferator-activated receptor gamma (Homo sapiens) (UniProt P37231); experiment: NVS_NR_hPPARg: NovaScreen (NVS) Nuclear Receptor Binding Assay for human Peroxisome Proliferator-activated Receptor gamma (PPARg) (AID 2283370)
In short: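 Extracted receptor protein, cell-free; compound incubated 2 h then fluorescence polarization read. Baseline: DMSO. Actives from 25 uM duplicate screen re-run across concentrations.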

[11] = molecular target: human Serotonin Transporter (SERT), SLC6A4 (gene 6532) (UniProt P31645); experiment: NVS_TR_hSERT: NovaScreen (NVS) Transporter Assay for human Serotonin Transporter (SERT) (AID 2283372)
In short: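 Human platelet membrane preparation; displacement of radioligand from serotonin transporter measured after 1 h by filtration and scintillation counting. Single 25 uM duplicate screen, then concentration series for actives, with DMSO as negative baseline.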

[12] = molecular target: rat Serotonin Transporter (SERT), Slc6a4 (gene 25553) (UniProt P31652); experiment: NVS_TR_rSERT: NovaScreen (NVS) Transporter Assay for rat Serotonin Transporter (SERT) (AID 2283375)
In short: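 Using rat forebrain membrane SERT, test chemicals compete with a radioligand for 1 hour, and bound counts are taken by filter-based scintillation. Screening starts at 25 uM in duplicate, followed by concentration series for actives.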

[13] = molecular target: Bile acid receptor (Homo sapiens) (UniProt Q96RI1); experiment: OT_FXR_FXRSRC1_0480: Odyssey Thera (OT) 8-hour HEK293T Protein-Complementation Assay for Farnesoid X receptor/SRC-1 Co-activator (AID 2283383)
In short: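 PCA, HEK293T, 8 h compound exposure; FXR–SRC-1 binding reconstitutes split reporter; fluorescence intensity; positive-direction fit vs DMSO.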

[14] = molecular target: Bile acid receptor (Homo sapiens) (UniProt Q96RI1); experiment: OT_FXR_FXRSRC1_1440: Odyssey Thera (OT) 24-hour HEK293T Protein-Complementation Assay for Farnesoid X receptor/SRC-1 Co-activator (AID 2283384)
In short: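 Measures ligand-driven FXR–SRC-1 co-activator recruitment in HEK293T via fragment complementation, fluorescence intensity at 24 h. DMSO served as negative control and baseline for gain-of-signal fitting.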

[15] = molecular target: rat Androgen Receptor (AR), Ar (gene 24208) (UniProt P15207); experiment: NVS_NR_rAR: NovaScreen (NVS) Nuclear Receptor Binding Assay for rat Androgen Receptor (AR) (AID 2283366)
In short: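 Actives from a duplicate single-concentration (25 uM) primary run went on to concentration series. Displacement of radioligand was counted by filtration and scintillation, 18 h post-dose, using prostate extracts from testosterone-pretreated rats, with DMSO as baseline.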

[16] = test system: guinea pig Dopamine Transporter (DAT), gene 100714898; experiment: NVS_TR_gDAT: NovaScreen (NVS) Transporter Assay for guinea pig Dopamine Transporter (DAT) (AID 2283369);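 also: active compounds lower bound radioligand signal relative to DMSO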
In short: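 Primary pass: duplicate wells at 25 uM, threshold e.g. 30% inhibition. Follow-up: singleton concentration-response, highest 50 uM. Radioligand binding on guinea pig striatal membranes, 2 h, filtration scintillation detection.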

[17] = molecular target: Estrogen receptor beta (Homo sapiens) (UniProt Q92731); experiment: OT_ER_ERbERb_1440: Odyssey Thera (OT) 24-hour HEK293T Protein-Complementation Assay for Estrogen Receptor-beta/-beta Homodimer (AID 2283380);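 also: fluorescence gain from ER beta LBD homodimer complementation read by laser scanning cytometry; scored as signal increase over DMSO baseline for both agonists and antagonists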
In short: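 Fluorescence increase, nuclear for agonists or whole-cell for antagonists, relative to DMSO vehicle, quantified by laser scanning cytometer after fixation and Draq5 staining. Readout from 24 h treatment of HEK293T cells carrying complementation-paired ER beta LBD (aa 310-547).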

[18] = molecular target: Agonist Androgen Response Element (ARE), AR (gene 367) (UniProt P10275); experiment: OT_AR_ARELUC_AG_1440: Odyssey Thera (OT) 24-hour CHO-K1 Luciferase Assay for Agonist Androgen Response Element (ARE) (AID 2283379)
In short: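 Readout: luciferase bioluminescence from CHO-K1 ARE-luc cells, measured 24 h post-dosing; agonism = increased mean luminescence vs DMSO controls, fitted in positive direction.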

Nuclear receptor subfamily 1 group I member 2 (Homo sapiens), sequence (O75469 whole entry, looked up): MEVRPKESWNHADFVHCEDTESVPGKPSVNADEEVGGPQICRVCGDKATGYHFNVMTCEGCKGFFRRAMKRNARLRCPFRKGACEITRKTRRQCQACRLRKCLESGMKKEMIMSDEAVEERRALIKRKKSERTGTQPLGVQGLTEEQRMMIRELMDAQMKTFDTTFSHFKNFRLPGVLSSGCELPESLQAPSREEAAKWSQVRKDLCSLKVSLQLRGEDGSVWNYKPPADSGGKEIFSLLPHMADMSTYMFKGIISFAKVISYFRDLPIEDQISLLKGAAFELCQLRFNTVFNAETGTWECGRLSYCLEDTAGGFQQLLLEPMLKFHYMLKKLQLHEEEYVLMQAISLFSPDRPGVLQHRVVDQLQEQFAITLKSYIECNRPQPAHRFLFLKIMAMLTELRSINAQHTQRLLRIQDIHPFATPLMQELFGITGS
Estrogen receptor (Homo sapiens), sequence (P03372 whole entry, looked up): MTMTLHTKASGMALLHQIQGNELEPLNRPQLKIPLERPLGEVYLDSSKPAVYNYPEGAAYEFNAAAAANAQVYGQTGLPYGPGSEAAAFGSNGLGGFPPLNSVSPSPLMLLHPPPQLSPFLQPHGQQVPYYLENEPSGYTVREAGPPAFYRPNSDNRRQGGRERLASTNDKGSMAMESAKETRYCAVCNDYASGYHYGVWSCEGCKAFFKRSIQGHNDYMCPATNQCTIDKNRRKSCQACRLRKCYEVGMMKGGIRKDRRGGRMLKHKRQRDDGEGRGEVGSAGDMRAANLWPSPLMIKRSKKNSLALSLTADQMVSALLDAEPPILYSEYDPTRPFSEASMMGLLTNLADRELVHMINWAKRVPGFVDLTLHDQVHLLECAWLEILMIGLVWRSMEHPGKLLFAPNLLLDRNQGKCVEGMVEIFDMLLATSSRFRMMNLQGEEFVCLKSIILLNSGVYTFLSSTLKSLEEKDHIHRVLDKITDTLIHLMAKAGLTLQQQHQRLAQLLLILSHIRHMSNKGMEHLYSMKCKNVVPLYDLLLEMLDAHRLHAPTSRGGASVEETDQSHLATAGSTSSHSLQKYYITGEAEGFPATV
guinea pig Sigma Receptor, Non-selective Binding, SIGMAR1 (gene 100135589), sequence (Q60492 whole entry, looked up): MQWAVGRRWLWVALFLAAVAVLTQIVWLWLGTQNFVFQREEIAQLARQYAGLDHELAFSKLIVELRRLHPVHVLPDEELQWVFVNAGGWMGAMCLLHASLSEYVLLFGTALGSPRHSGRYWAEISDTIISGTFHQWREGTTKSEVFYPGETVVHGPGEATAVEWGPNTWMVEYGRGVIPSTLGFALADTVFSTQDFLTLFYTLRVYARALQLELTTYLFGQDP
rat Androgen Receptor (AR), Ar (gene 24208), sequence (P15207 whole entry, looked up): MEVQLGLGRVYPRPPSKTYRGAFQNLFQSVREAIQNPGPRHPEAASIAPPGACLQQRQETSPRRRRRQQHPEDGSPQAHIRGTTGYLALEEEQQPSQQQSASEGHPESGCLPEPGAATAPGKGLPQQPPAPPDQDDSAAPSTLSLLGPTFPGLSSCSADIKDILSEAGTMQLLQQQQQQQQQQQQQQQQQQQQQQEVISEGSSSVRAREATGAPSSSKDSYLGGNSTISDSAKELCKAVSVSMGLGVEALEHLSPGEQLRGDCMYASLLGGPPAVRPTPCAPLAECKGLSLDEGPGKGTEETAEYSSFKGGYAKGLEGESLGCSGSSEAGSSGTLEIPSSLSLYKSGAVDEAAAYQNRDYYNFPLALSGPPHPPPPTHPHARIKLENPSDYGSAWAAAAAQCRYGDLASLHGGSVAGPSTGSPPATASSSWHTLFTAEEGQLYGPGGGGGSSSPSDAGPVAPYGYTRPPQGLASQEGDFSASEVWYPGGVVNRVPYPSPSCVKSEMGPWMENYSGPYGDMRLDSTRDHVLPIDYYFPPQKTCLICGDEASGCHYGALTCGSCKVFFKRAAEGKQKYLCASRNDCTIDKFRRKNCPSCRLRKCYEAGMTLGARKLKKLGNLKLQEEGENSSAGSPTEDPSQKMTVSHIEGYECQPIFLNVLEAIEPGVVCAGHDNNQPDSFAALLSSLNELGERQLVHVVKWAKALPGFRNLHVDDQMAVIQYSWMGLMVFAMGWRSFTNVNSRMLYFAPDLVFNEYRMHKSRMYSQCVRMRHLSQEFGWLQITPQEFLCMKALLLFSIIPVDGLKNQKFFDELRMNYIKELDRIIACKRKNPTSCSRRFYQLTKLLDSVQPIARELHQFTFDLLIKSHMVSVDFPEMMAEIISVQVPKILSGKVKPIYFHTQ
human Dopamine Transporter (DAT), SLC6A3 (gene 6531), sequence (Q01959 whole entry, looked up): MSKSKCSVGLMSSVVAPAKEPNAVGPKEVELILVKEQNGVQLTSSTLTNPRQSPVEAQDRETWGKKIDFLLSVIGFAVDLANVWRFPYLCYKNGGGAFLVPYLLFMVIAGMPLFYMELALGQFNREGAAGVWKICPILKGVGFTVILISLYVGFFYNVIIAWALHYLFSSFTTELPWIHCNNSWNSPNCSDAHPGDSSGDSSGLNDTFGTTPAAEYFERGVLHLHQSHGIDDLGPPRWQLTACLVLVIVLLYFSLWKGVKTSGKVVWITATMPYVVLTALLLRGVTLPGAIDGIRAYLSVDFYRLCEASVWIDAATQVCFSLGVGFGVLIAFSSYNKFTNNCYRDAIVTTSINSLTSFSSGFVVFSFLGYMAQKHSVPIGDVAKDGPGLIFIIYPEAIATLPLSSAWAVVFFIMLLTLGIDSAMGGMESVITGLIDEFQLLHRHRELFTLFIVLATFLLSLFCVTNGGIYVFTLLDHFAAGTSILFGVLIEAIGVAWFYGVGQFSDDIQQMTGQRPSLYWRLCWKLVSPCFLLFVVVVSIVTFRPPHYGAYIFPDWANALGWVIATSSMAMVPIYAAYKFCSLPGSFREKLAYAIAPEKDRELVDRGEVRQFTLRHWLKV
Bile acid receptor (Homo sapiens), sequence (Q96RI1 whole entry, looked up, the tested form may be a part): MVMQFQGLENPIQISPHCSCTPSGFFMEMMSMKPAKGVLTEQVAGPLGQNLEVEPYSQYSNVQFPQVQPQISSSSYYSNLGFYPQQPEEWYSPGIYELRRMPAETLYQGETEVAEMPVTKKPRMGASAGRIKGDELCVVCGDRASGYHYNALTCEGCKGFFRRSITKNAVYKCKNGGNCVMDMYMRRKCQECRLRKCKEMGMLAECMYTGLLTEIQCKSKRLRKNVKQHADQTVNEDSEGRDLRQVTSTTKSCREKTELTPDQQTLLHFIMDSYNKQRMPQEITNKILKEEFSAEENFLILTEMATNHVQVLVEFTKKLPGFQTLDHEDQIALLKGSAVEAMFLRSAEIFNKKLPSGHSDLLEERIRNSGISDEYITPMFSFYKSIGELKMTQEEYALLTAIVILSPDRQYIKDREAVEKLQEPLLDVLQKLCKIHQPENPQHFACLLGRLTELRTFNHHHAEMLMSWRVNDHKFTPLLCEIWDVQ
Peroxisome proliferator-activated receptor gamma (Homo sapiens), sequence (P37231 whole entry, looked up): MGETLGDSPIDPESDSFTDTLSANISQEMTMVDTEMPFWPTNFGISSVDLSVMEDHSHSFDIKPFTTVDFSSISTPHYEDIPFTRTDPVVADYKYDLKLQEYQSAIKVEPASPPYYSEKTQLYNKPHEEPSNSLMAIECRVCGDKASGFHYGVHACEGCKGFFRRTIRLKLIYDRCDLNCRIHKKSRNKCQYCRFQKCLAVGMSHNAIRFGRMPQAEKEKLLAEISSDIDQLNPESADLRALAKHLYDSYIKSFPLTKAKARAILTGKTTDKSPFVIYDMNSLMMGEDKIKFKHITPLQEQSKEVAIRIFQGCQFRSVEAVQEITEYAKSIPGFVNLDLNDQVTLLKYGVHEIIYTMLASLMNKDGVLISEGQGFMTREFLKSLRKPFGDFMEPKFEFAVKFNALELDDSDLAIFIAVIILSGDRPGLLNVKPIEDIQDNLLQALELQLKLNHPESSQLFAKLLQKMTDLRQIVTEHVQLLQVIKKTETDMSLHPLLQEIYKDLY
Glucocorticoid receptor (Homo sapiens), sequence (P04150 whole entry, looked up): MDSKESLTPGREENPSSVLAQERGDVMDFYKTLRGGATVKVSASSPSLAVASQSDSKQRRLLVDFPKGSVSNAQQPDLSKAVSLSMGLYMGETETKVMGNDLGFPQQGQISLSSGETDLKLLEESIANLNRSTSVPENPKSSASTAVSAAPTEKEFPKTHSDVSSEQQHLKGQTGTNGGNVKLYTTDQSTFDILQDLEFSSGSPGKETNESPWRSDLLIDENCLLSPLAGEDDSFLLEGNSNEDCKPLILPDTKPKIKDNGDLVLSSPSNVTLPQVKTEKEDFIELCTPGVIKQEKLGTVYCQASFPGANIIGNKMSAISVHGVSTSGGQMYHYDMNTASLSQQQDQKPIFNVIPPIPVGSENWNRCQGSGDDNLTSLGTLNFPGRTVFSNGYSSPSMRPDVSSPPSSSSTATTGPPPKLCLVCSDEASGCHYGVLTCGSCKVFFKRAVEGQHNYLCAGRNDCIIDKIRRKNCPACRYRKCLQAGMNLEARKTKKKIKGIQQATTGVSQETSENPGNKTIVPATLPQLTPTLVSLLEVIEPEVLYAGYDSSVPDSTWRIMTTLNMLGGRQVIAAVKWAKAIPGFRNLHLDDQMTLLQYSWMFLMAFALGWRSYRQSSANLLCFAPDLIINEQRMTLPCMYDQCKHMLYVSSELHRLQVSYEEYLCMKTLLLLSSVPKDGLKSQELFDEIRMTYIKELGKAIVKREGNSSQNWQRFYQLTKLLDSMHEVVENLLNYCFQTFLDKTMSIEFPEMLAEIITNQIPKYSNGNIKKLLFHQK

Structure (SMILES): CC[C@H](C)[C@H]1O[C@]2(C=C[C@@H]1C)C[C@@H]1C[C@@H](C/C=C(\C)[C@@H](O[C@H]3C[C@H](OC)[C@@H](O[C@H]4C[C@H](OC)[C@@H](NC)[C@H](C)O4)[C@H](C)O3)[C@@H](C)/C=C/C=C3\CO[C@@H]4[C@H](O)C(C)=C[C@@H](C(=O)O1)[C@]34O)O2
- AC50 [1]: 6.81 µM (active)
- outcome [2]: inactive
- outcome [3]: inactive
- AC50 [4]: 4.68 µM (active)
- AC50 [5]: 5.29 µM (active)
- AC50 [6]: 17.9 µM (active)
- outcome [7]: inactive

Structure (SMILES): S=C1NCCN1
- outcome [8]: inactive

Structure (SMILES): CCOP(=S)(OCC)Oc1ccc([N+](=O)[O-])cc1
- AC50 [9]: 6.96 µM (active)
- outcome [10]: inactive
- AC50 [11]: 7.25 µM (active)
- AC50 [12]: 8.93 µM (active)

Structure (SMILES): CC(C)N(C(=O)SCC(Cl)=C(Cl)Cl)C(C)C
- outcome [9]: inactive
- outcome [1]: inactive
- AC50 [3]: 7.84 µM (active)
- outcome [12]: inactive
- AC50 [13]: 21.9 µM (active)
- AC50 [14]: 80.5 µM (active)

Structure (SMILES): CCc1cccc(C)c1N(C(=O)CCl)C(C)COC (configuration not stated)
- outcome [8]: inactive
- outcome [10]: inactive

Structure (SMILES): C=C(C)[C@H]1Cc2c(ccc3c2O[C@@H]2COc4cc(OC)c(OC)cc4[C@@H]2C3=O)O1
- AC50 [9]: 0.425 µM (active)
- outcome [15]: inactive
- outcome [16]: inactive
- outcome [10]: inactive
- outcome [3]: inactive
- AC50 [13]: 12.7 µM (active)
- AC50 [14]: 9.92 µM (active)

Structure (SMILES): CCCCN(CC)c1c([N+](=O)[O-])cc(C(F)(F)F)cc1[N+](=O)[O-]
- outcome [9]: inactive
- outcome [10]: inactive

Structure (SMILES): COP(=O)(NC(C)=O)SC (configuration not stated)
- AC50 [9]: 1.66 µM (active)
- outcome [10]: inactive
- outcome [17]: inactive

Structure (SMILES): CNC(=O)ON=C(SC)C(=O)N(C)C
- outcome [15]: inactive
- outcome [18]: inactive
- outcome [6]: inactive
- outcome [7]: inactive

Structure (SMILES): CC(COc1ccc(Oc2ccccc2)cc1)Oc1ccccn1 (configuration not stated)
- outcome [15]: inactive
- outcome [10]: inactive
- outcome [3]: inactive
- AC50 [13]: 43 µM (active)
- AC50 [14]: 7.29 µM (active)

Structure (SMILES): CC(C1CC1)C(O)(Cn1cncn1)c1ccc(Cl)cc1 (configuration not stated)
- outcome [1]: inactive
- AC50 [3]: 0.175 µM (active)

Structure (SMILES): CNC(=O)ON=C(C)SC
- outcome [9]: inactive
- outcome [17]: inactive

Structure (SMILES): CCCSP(=O)(OCC)SCCC
- outcome [9]: inactive
- outcome [15]: inactive
- outcome [10]: inactive
- outcome [18]: inactive
- outcome [13]: inactive
- outcome [14]: inactive

Structure (SMILES): CCC(=O)Nc1ccc(Cl)c(Cl)c1
- AC50 [8]: 9.51 µM (active)
- AC50 [2]: 4.96 µM (active)
- AC50 [3]: 6.22 µM (active)
- AC50 [4]: 23.3 µM (active)
- AC50 [5]: 4.14 µM (active)
- outcome [18]: inactive
